Assay results as given in PubChem BioAssay (NCATS).
Results filed as inconclusive are left out. The source made the active and inactive calls. The call rests on the fitted dose curve; in most records, active means well fitted curve in the direction sought with a large enough effect; inconclusive means small, poorly fitted or top-dose-only effect, or another doubt; inactive means no such curve, though single readings can be large; an effect the other way counts as inactive or inconclusive.

Columns and labels:
[1] = target: Glutathione peroxidase 1 (Homo sapiens) (UniProt P07203); test: Primary qHTS Assay for Inhibitors of Recombinant Selenoprotein Glutathione Peroxidase 1 (GPX1) (AID 1845191); further: nearly all actives have a fitted effect of over 65% in size
Summary of the method: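 GPX1 10 nM, GR 100 nM, GSH 1 mM, NADPH 0.5 mM, CHP 0.5 mM (final). 30-min cpd preincubation, RT. Ex340/Em450 read t=0, t=15 min.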

[2] = target: Phospholipid hydroperoxide glutathione peroxidase GPX4 (Homo sapiens) (UniProt P36969); test: Primary qHTS Assay for Inhibitors of Recombinant Selenoprotein Glutathione Peroxidase 4 (GPX4) (AID 1845192); further: nearly all actives have a fitted effect of over 65% in size
Summary of the method: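 qHTS, GR-coupled: GPX4 200 nM + cpd 30 min RT → GSH 1 mM, NADPH 0.5 mM, GR 100 nM → CHP 0.5 mM start; fluor 340/450 at t0 and t15 min; no-enzyme wells as control.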

[3] = target: Luciferin 4-monooxygenase (Photinus pyralis) (UniProt P08659); test: Primary firefly luciferase (FLuc) qHTS assay for identification of artifact compounds. (AID 1845220); further: nearly all actives have a fitted effect of over 60% in size
Summary of the method: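 qHTS, 15 min compound preincubation with substrate (10 uM luciferin, 10 uM ATP) at RT, then 10 nM FLuc; 5 min; luminescence; % inhibition vs no-enzyme/DMSO controls, 4-parameter Hill fit.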

[4] = Primary fluorescence-based thiol-reactive (MSTI) qHTS assay for identification of artifact compounds. (AID 1845221); further: nearly all actives have a fitted effect of over 65% in size; further: potency means the concentration at half of the fitted maximal effect
Summary of the method: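 One-hour, room-temperature, dark incubation of compound with 4 uM MSTI in PBS (pH 7.4, 2% DMSO) precedes a fluorescence read at 525 nm excitation, 598 nm emission; Hill-equation fitting yields concentration-response values.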

[5] = system: Nanoluciferase (engineered Oplophorus gracilirostris luciferase); test: Primary Nanoluciferase (NLuc) qHTS assay for identification of artifact compounds. (AID 1845222); further: series mostly up to about 54 µM
Summary of the method: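 Luminescence read-out of secreted NLuc in S16 cell conditioned medium (1:55); compounds tested with 15 min RT preincubation, then Nano-Glo substrate 1:100, 5 min. % inhibition vs no-enzyme and DMSO controls, 4-parameter Hill fit.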

[6] = Primary redox qHTS assay for identification of artifact compounds. (AID 1845223)
Summary of the method: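 Redox-cycling detection via DTT (250 uM final) oxidation coupled to Amplex Red (25 uM)/HRP (250 mU/mL) in HBSS. 15 min preincubation plus 30 min after DTT, room temperature. Ex/Em 525/598 nm; 4-parameter Hill fit against DMSO and 10 uM DA3003.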

Measured: Potency

Sequence of Phospholipid hydroperoxide glutathione peroxidase GPX4 (Homo sapiens) (P36969 whole entry, looked up): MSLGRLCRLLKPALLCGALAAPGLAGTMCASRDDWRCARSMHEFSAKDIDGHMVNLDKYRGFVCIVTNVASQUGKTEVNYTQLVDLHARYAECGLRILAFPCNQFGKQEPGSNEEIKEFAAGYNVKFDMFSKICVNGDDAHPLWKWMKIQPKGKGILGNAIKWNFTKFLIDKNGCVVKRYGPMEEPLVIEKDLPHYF
Sequence of Glutathione peroxidase 1 (Homo sapiens) (P07203 whole entry, looked up): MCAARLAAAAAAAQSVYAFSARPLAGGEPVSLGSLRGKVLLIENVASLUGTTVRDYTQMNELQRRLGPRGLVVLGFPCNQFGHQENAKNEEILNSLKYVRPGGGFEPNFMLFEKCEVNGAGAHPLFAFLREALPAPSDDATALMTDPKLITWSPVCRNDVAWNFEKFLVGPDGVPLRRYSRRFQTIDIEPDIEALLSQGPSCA

CC(C)=CCC/C(C)=C/CC/C(C)=C/CC[C@]1(C)CCc2cc(O)cc(C)c2O1
inactive: all assays above

C=C1CCC[C@]2(C)C[C@]3(O)OC(=O)C(C)=C3C[C@@H]12
inactive: all assays above

CC(=O)OC[C@@]12[C@H](O)C[C@@H](C)[C@]3(C[C@@H](c4ccoc4)OC3=O)[C@H]1C[C@H](O)C[C@]21CO1
inactive: all assays above

OC[C@H]1O[C@@H](Oc2ccc3c(c2)OC[C@H]2c4cc5c(cc4O[C@@H]32)OCO5)[C@H](O)[C@@H](O)[C@@H]1O
inactive: all assays above

CC1(C)NC2N(C1=O)c1ccccc1C2(O)CC(C(=O)O)n1cnc2ccccc2c1=O (stereo not given)
inactive: all assays above

COC(=O)c1cc(CN2CCN(C(=N)N)CC2)cc(C(=O)N2CCN(C(=O)c3ccc(C(=N)N)cc3)CC2)c1
inactive: all assays above

CC1(C(=O)O)CCCC2(C)C1CCC13CC(CCC21)C1(CO)OC31 (stereo not given)
inactive: all assays above

Cc1c(N2C(=O)c3ccc(C(=O)O)cc3C2=O)c(=O)n(-c2ccccc2)n1C
inactive: all assays above

N[C@H]1C[C@H]1c1ccc(-c2cccc(O)c2)cc1
inactive: all assays above

COC12CC3C(C(C)C1=CC(=O)O2)C(O)C(OC(C)=O)C1C(C)(C)C(OC(C)=O)CCC31C (stereo not given)
inactive: all assays above

C[C@H](NCc1ccc(OCc2ccccc2F)cc1)C(N)=O
inactive: all assays above

CC(C)[C@@H](C)/C=C/[C@@H](C)[C@H]1CC[C@H]2C3=CC=C4C[C@@H](O)CC[C@]4(C)[C@H]3CC[C@]12C
inactive: all assays above

O=c1ccn(C2OC(CO)C(O)C2O)c(=O)[nH]1 (stereo not given)
inactive: all assays above

COc1cc(C2Oc3c(OC)cc(/C=C/C(=O)OC[C@H]4O[C@@H](OC(C)(C)C(=O)O)[C@H](O)[C@@H](O)[C@@H]4O)cc3C2CO)ccc1O (stereo not given in full)
inactive: all assays above

COc1c(C)c2c(c(O)c1C/C=C(\C)CC/C=C(\C)CCC(=O)O)C(=O)OC2
inactive: all assays above

CC1NC(=O)C(Cc2c[nH]c3ccccc23)NC1=O (stereo not given)
inactive: all assays above

Cc1onc(-c2ccccc2)c1C(=O)N[C@@H]1C(=O)N2[C@@H]1SC(C)(C)[C@@H]2C(=O)O
inactive: all assays above

CC(C)NC[C@H](O)COc1ccc(CCOCC2CC2)cc1
inactive: all assays above

C[C@@H]1CC[C@]2(C(=O)O[C@@H]3O[C@H](CO)[C@@H](O)[C@H](O)[C@H]3O)CC[C@]3(C)C(=CCC4[C@@]5(C)C[C@@H](O)[C@H](O)C(C)(C)C5CC[C@]43C)C2[C@]1(C)O (stereo not given in full)
inactive: all assays above

C/C=C/C1=CC2=C(CO1)C(=O)[C@](C)(O)[C@H](OC(=O)c1c(O)cc(OC)c(O)c1C)C2
active: [4] 1030 nM
inactive: all other assays above
